Test results reported in the supplement of paper PMC6555819.

These sequences were tested on RXRa DBDmut IVT, anti-RXR (DBD mutation: RXRa K156A/R161A, NR concentration 90 nM) (assay: PBM binding z-score (relative to random genomic background probes); higher = stronger binding; sequences stand for … in GC…GCGATTGACAGCGTAGAATGAAGG).
Summary of the method: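 Each nuclear receptor dimer, without ligand, was incubated for 1 h on custom Agilent 4×180K protein-binding microarrays. Binding was detected with antibodies against each partner (one per run), and scanned fluorescence was regression-normalized. The binding z-scores are referenced to random human genomic background probes.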

Sequence	PBM binding z-score
AGTATGAGGTTATTAAGATCAGGGAATTGCGGTC	2.07
TCTTGTAGATCAACAGGAGGTTTAGAAAGATCGA	0.348
TCGAGTAGGTTAGTCGGGTCATTCAGCCAACATA	0.747
CCTCGGAGGAAAACAGGAGGTCAGAGCTGCCAGA	-0.428
CCTACTGGGCCATAGGTCATTGATTCCAATGCTC	0.122
CCTAGTTGGACAGGAGGTCACACACCGGATATGA	1.02
CATAGTTGGTCAGGAGGTCACACACCGGATATGA	0.639
CCTTACGGGTCACGAGGTAATAGCACGACGAGCG	1.67
TGGAGTAGGTTACCAATGGGGCATTCAGCTTTCT	-0.418
GCGACTGGGGCAAAGCAGTTTACCATAAGGTTGG	0.0079
CCTTACGGGTCACTGACAGGTTATAACATTTGGA	1.78
CTCGAAAGGGCGGTTGAGGTGAGTATACGGATAA	0.039
CTCGAAAGGTCGCTTGAGGTGAGTATACGGATAA	1.89
CCTACTGGGCCAAAAAGGTCGTTGATGCCGATAA	0.0571
CCGACAGGGGCAAGGTTACCATAACGCACAGCCA	0.0606
CCTAGTTGGTCAGGAGGTCACCCACCGGATATGA	-0.0796
GCATATAGGTAATACAAGGTGTAAGTCCGATTGT	0.314
AACTCTAGGTAACAAGTTCAGTGAAAGAGAGGAC	1.13
CCTGCTAGGCCATGGTCAGCTAATCTACAGTATG	0.152
AGTCAAAGTTAATCTAGGTAACGTAAGATATGCT	-0.168
CATACAGGGTCAGCTAGGTCAGAGTAGGGACGGC	1.93
CCTAGCAGGCCAATCTGGGTCAGTCAAGGCTTGA	-0.281
